Source: PMC12136788
Positions count from the first letter of the chain named. In all, about 24,000 sequences were measured (“enrichment r”: median about 0.99, highest 2% from about 3.7 on). The list comes from a sample in which the highest values are over-represented; it also holds similar and randomly drawn sequences.

T1: UNK ZnF1-3 (human, UniProt Q9C0B0 31-174)
T1 sequence: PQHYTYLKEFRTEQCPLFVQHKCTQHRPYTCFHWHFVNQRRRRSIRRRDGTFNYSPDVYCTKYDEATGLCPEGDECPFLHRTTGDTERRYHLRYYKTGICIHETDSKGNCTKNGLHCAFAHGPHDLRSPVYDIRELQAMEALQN

B1: chr5:31803264:31803265:+_ENSMUSG00000064037_ENSMUST00000076949|mus_mus|FALSE|FALSE (ssRNA)
RNA: GGGAGUUCUACAGUCCGACGAUCUGGAAAUGAGGAAGCCAGGGCCUCAGUGAUGAUUGUCCCUGAAGCUGACCAGGUAAAUACUUCAAUCUGUCCAGGUGUGUCAAUCAAGACAUAUCUGAAUGUGUUCUGGGCCUUCUCAAUCAACAGAGGAUUGAGCAUCA
B2: 64960267_64960387_5255_CDS_ENSG00000171988_ENST00000542921|human|control|control (ssRNA)
RNA: GGGAGUUCUACAGUCCGACGAUCUGAGUGAGCUGGUUCUUCUCCUUUUUUACUGCGAAUAAGUCUACAUUCUCGACACUUUUGUAAAUUAGGCCCUAUCUCACAGCAGGAGUCAUCCUGUAAAAAGGAUUCCCCAGUUUGCUUCAACAGAGGAUUGAGCAUCA
B3: chr4:76721835:76721836:+_ENSG00000138768_ENST00000264904|hu_mus|hu_hu_hu_mus_True|98_108 (ssRNA)
RNA: GGGAGUUCUACAGUCCGACGAUCGUUGGCUGGGGUUUCUGAGAUGCCUCUGGAAUAUAACUCAUGUUUGCUAAUAAAUCCUAGUUUCUCUAUGAAAUUCUCUUUGCCAAUCCUCUUCUCUAUUAGUUGCUUUAGUUUCUCUUUCAACAGAGGAUUGAGCAUCA
B4: chr1:241675328:241675329:-_ENSG00000091483_ENST00000366560|hu_hu|FALSE|FALSE (ssRNA)
RNA: GGGAGUUCUACAGUCCGACGAUCGCUUUUAUUAACAUGAUCGUUGGGAUGCACAGGUAUCUUGCUGCCAAGUUCACCUCCUAACAUUUCAAUUGCUCUAUUGCUAAUGACUUCAUUUACAUUCAUAUUUGUCUGAGUUCCUGACAACAGAGGAUUGAGCAUCA
B5: 21460886_21461006_6735_CDS_ENSMUSG00000042453_ENSMUST00000161356|mouse|control|control (ssRNA)
RNA: GGGAGUUCUACAGUCCGACGAUCAGGAUUUUUGGUGCUUAUUUUACAGGUUGGCCCAGAGUAGCCCGGGUCACAUAUACACUUGGUUCCAUUGAUGCAGCUCCCGUGCCCAUAGCACAUCUCUUCACACUGGGGACCAAUGUACAACAGAGGAUUGAGCAUCA
B6: chr10:121586544:121586545:+_ENSG00000198825_ENST00000369080|hu_mus|motif|central (ssRNA)
RNA: GGGAGUUCUACAGUCCGACGAUCCGACUGCCUAAUCGAGGUGCUGACACAAUAAUCCCACAGCUUGGGAGAAUGUAAUCGGUUGGCCCUACGCUCUCUAAAGAAUUGGCUAGCUGCUUGUCUUCCUCCGACUUAGAAUUUGUACAACAGAGGAUUGAGCAUCA
B7: chr2:153237265:153237266:-_ENSMUSG00000061411_ENSMUST00000109784|mus_mus|mus_mus_mus_hu_False|78_108 (ssRNA)
RNA: GGGAGUUCUACAGUCCGACGAUCAAAAAAAAGAAAAAAAAAGUGUCCUUGUGCCCAAAGUCUCAGAUGCUUGGAGUGUGGCUAGAAACAGCUCUUUUGGAUCCCACCUCUUUCAAAAACAAAAUGUACCAACUGGUGAGGCAGCAACAGAGGAUUGAGCAUCA
B8: chr2:153237265:153237266:-_ENSMUSG00000061411_ENSMUST00000109784|mus_mus|mus_mus_mus_hu_False|28_78 (ssRNA)
RNA: B7 RNA with G32A, A115G
B9: chr2:153237265:153237266:-_ENSMUSG00000061411_ENSMUST00000109784|mus_mus|mus_mus_mus_hu_False|78_98 (ssRNA)
RNA: B7 RNA with G32A, A37G
B10: chr2:153237265:153237266:-_ENSMUSG00000061411_ENSMUST00000109784|mus_mus|mus_mus_mus_hu_False|78_78 (ssRNA)
RNA: B7 RNA with G32A
B11: 112580157_112582736_3545_CDS_ENSG00000153107_ENST00000341068|human|control|control (ssRNA)
RNA: GGGAGUUCUACAGUCCGACGAUCCAAAUCUCUUAAAGUGAAUCCUACAUUAGUCAUCCAGACAACCAAUCUUUCAGCUAGACUAGAAACAGAUGUAGAAUGCCUGAAACUAAACCUGUUUUCCUCUUGUUCUACUUGCAACUUCAACAGAGGAUUGAGCAUCA
B12: chr2:153237265:153237266:-_ENSMUSG00000061411_ENSMUST00000109784|mus_mus|mus_mus_mus_hu_False|58_78 (ssRNA)
RNA: B7 RNA with G32A, U78C, G79A
B13: chr2:153237265:153237266:-_ENSMUSG00000061411_ENSMUST00000109784|mus_mus|FALSE|FALSE (ssRNA)
RNA: GGGAGUUCUACAGUCCGACGAUCAAAAAAAAGAAAAGAAAAGUGUCCUUGUGCCCAAAGUCUCAGAUGCUUGGAGUGCAGCUAGAAACAGCUCUUUUGGAUCCCACCUCUUUCAGAAAACAGUGUACCAACUGGUGAGGCAGGCAACAGAGGAUUGAGCAUCA
B14: 61074685_61077595_487_3pUTR_ENSG00000119541_ENST00000238497|human|control|control (ssRNA)
RNA: GGGAGUUCUACAGUCCGACGAUCUCUUUUUUUCAGGAUCAUCAGAUUCUCCUUCCCCAUCACUGUCAUUCCCCUUCUCAUCUGCUGGACUCGGCUGUCCUUCUUUCACUGGCUUCUGUGCUUUUUUCUCUUUAUUUUUCAGGUCAACAGAGGAUUGAGCAUCA
B15: chr7:149068622:149068623:-_ENSMUSG00000025139_ENSMUST00000001950|mus_hu|mus_mus_mus_hu_False|8_28 (ssRNA)
RNA: GGGAGUUCUACAGUCCGACGAUCGUGAGGCCUCUGAGUGUGGCUUGUGGUCUGUCCUGGGUUAGAGUUGUUAAUAUCACGGAACAUACCAUCUAGAACGUUCCAGUCUGCCUGACUACCUUCAUUCGCAAGAGGGCAGAAAUCCAACAGAGGAUUGAGCAUCA
B16: chr5:138634757:138634758:+_ENSMUSG00000036968_ENSMUST00000110934|mus_hu|FALSE|FALSE (ssRNA)
RNA: GGGAGUUCUACAGUCCGACGAUCGUAGACCAAGUAUCUAUCCCACCUAAAUUAUCAGCAACUCCAGGCCAUGACCCAGUGUCCCAUUCUCCUUCACGGUUUGCUGGUGUGUAGCCUCCUGGAUACAGGCAAUGUAUAUAGAUCCAACAGAGGAUUGAGCAUCA
B17: chr17:56552419:56552420:-_ENSMUSG00000013236_ENSMUST00000086828|mus_mus|mus_mus_mus_hu_False|28_88 (ssRNA)
RNA: GGGAGUUCUACAGUCCGACGAUCAAAAAAUACACUAUUUAAAAAAAAAAGAAAAAAACGGGAUACAGUUACACUGAGAGUUUUAAAAGAAAGCUGGAUUCUGGUCCUUGCCAAAAGUCCCCAGGCUGCAGAGCGGGGAGGAGCCAACAGAGGAUUGAGCAUCA
B18: chr17:56552419:56552420:-_ENSMUSG00000013236_ENSMUST00000086828|mus_mus|mus_mus_mus_hu_False|58_88 (ssRNA)
RNA: B17 RNA with G77C, G79C, U81A, U107C, U108A, A112C, A114G, A115U
B19: chr17:56552419:56552420:-_ENSMUSG00000013236_ENSMUST00000086828|mus_mus|mus_mus_mus_hu_False|88_88 (ssRNA)
RNA: B17 RNA with U107C, U108A, A112C, A114G, A115U
B20: chr17:56552419:56552420:-_ENSMUSG00000013236_ENSMUST00000086828|mus_mus|mus_mus_mus_hu_False|8_88 (ssRNA)
RNA: GGGAGUUCUACAGUCCGACGAUCAAAAAAUACACUAUUUAAAAAAAAAAGAAAAAAACGGGAUACAGUUACACUGAGAGUUUUAAAAGAAAGCUGGAUUCUGGUCCCAGCCCAGUGUCCCCAGGCUGAGUGCGGAAGAGGAGCCAACAGAGGAUUGAGCAUCA
B21: 30734625_30737523_1216_CDS_ENSG00000101337_ENST00000398022|human|control|control (ssRNA)
RNA: GGGAGUUCUACAGUCCGACGAUCCAGGGAGCUGAGGAUCAUGGGGUACUGGGGGGGCCUGAAGACGUCGCCGUGCACCAACUUCCACCCAGACUCCUCCAUGGUGUCUUCAAUGUCAUCCUCCUUGUUGUAGUUGGCAAUGUCCAACAGAGGAUUGAGCAUCA
B22: chr7:149068622:149068623:-_ENSMUSG00000025139_ENSMUST00000001950|mus_hu|mus_mus_mus_hu_False|68_68 (ssRNA)
RNA: GGGAGUUCUACAGUCCGACGAUCGUGAGGCCUCUGAGUGUGGCUUGUGGUCUGUCCUGGGUUAGAGCUGCUGGUAACACGGAACAUACCAUCUAGAACGUUCCAGUCCCGCCUGACACCUUCAUUCCCAAUGGAGAAGAAAUCCAACAGAGGAUUGAGCAUCA

Molecular target: T1, UNK ZnF1-3
Experiment: nsRBNS (natural sequence RNA bind-n-seq); RBNS binding buffer (assumed for nsRBNS): 25 mM Tris pH 7.5, 150 mM KCl, 3 mM MgCl2, 0.01% Triton X-100, 500 ug/ml BSA, 20 U/ml SUPERase-In, 4 C; UNK is unkempt and MSI1 is Musashi-1; names of the RNAs are library labels; protein concentration not given here; high values mean tight binding

Binder	binding signal [enrichment R]
B1	0.591
B2	0.8
B3	0.409
B4	0.465
B5	0.458
B6	1.12
B7	3.65
B8	4.56
B9	4.81
B10	5.71
B11	0.842
B12	6.45
B13	1.55
B14	0.231
B15	0.726
B16	0.757
B17	8.27
B18	12.3
B19	7.69
B20	6.77
B21	0.573
B22	0.824
